# Experimental data taken from PMC7862700, “An all-to-all approach to the identification of sequence-specific readers for epigenetic DNA modifications on cytosine”.
# What was measured:
# Test in all cases: DAPPL (digital affinity profiling via proximity ligation, sequencing); 10 mM Tris-HCl pH 7.5, 50 mM NaCl, 1 mM DTT, 4% glycerol, room temperature, 30 min; GST-TFs on glutathione beads, 16-mer random dsDNA library, 0.1% formaldehyde crosslink after washing; high values mean tight binding
# [1] = target: T1, FLI1 (Homo sapiens, UniProt Q01543 1-452); details: protein: recombinant; tags: N-terminal GST; dsDNA, one strand shown
# T1 sequence: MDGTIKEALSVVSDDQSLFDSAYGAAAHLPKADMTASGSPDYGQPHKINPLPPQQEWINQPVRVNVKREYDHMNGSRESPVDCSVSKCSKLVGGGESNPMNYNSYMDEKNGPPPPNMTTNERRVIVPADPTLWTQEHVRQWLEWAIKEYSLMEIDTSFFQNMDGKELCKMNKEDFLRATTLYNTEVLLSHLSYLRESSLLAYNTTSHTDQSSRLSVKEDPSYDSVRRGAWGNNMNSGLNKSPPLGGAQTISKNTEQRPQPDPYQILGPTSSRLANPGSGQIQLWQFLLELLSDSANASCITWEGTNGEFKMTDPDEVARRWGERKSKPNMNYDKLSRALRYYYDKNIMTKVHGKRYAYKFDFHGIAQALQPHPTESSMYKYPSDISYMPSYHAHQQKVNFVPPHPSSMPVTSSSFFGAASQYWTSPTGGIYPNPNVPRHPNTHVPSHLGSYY
# Outline: (§1)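 In yeast, human transcription factors were expressed with a GST fusion, then pulled down on glutathione beads and given DNA barcodes. Pooled with a tag-only sample, they were exposed to 200 nmole of a 16-mer random double-stranded DNA library (Tris/NaCl/DTT/glycerol buffer, room temperature, 30 min), washed, crosslinked with 0.1% formaldehyde, proximity-ligated using BsaI/T4 ligase for 1 h at 37 °C, PCR-amplified and read on an Illumina NextSeq500. Each hexamer's frequency of reads for a factor, divided by the matching frequency for the tag-only sample, gives the binding signal.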
# [2] = target: T2, ELK1 (Homo sapiens, UniProt P19419 1-428); details: protein: recombinant; tags: N-terminal GST; dsDNA, one strand shown
# T2 sequence: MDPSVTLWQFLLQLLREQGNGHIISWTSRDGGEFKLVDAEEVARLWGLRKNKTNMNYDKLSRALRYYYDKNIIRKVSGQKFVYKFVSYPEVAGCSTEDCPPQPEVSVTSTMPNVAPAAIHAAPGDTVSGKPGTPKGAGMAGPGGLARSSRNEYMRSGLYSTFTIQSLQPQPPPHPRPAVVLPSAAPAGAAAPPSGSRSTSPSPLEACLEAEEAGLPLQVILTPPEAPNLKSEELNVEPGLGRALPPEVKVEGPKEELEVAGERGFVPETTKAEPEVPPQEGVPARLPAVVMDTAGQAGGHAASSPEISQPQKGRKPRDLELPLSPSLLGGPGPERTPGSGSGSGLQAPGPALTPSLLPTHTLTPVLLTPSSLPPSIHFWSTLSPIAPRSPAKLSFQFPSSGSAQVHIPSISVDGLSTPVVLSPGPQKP
# Outline: as §1
# [3] = target: T3, GABPA (Homo sapiens, UniProt Q06546 1-454); details: protein: recombinant; tags: N-terminal GST; dsDNA, one strand shown
# T3 sequence: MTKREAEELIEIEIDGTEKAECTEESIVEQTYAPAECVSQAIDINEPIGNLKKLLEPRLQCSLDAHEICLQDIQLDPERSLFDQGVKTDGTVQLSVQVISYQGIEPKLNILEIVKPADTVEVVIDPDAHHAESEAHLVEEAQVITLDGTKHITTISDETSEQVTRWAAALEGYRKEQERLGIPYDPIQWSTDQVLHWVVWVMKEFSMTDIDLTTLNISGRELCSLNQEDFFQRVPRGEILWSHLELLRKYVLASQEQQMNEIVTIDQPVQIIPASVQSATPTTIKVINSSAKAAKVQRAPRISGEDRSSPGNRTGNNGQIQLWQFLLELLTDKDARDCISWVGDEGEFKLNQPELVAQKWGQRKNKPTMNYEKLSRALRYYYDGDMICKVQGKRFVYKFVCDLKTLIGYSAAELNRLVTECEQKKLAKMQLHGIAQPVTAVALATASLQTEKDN
# Outline: as §1
# [4] = target: T4, ERG (Homo sapiens, UniProt P11308 1-479); details: protein: recombinant; tags: N-terminal GST; dsDNA, one strand shown
# T4 sequence: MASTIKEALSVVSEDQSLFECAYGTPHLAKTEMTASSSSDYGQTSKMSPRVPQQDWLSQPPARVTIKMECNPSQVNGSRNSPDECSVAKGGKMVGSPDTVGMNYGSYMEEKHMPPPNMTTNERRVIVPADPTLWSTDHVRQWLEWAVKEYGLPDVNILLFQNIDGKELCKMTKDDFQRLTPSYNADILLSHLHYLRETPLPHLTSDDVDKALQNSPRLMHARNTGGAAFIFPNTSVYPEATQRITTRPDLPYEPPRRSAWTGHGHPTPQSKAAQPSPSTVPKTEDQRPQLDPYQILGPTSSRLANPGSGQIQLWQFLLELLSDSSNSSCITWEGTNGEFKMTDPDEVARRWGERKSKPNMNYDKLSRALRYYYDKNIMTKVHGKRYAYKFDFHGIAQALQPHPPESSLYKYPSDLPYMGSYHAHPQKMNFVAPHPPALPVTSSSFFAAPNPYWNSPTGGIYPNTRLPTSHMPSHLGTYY
# Outline: as §1
# [5] = target: ELF1 (Homo sapiens, UniProt P32519 1-619); details: protein: recombinant; tags: N-terminal GST; dsDNA, one strand shown
# ELF1, sequence (P32519 whole entry): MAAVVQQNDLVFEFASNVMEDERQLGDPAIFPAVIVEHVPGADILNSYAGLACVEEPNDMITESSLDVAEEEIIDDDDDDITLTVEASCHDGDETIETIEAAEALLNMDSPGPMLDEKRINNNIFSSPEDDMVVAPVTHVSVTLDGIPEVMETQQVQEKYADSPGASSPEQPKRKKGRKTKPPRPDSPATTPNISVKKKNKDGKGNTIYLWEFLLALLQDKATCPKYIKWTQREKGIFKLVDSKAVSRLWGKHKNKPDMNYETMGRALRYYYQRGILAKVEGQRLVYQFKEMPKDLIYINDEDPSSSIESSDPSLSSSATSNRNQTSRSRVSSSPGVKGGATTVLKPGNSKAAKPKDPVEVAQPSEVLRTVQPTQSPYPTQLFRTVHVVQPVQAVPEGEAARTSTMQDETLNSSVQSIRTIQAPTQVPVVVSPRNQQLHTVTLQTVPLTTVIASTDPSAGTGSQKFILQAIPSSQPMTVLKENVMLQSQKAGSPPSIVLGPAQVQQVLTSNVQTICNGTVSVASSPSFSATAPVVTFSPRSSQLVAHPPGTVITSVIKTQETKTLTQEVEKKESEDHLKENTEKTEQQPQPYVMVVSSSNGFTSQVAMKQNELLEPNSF
# Outline: as §1
# [6] = target: T5, EHF (Homo sapiens, UniProt Q9NZC4 1-300); details: protein: recombinant; tags: N-terminal GST; dsDNA, one strand shown
# T5 sequence: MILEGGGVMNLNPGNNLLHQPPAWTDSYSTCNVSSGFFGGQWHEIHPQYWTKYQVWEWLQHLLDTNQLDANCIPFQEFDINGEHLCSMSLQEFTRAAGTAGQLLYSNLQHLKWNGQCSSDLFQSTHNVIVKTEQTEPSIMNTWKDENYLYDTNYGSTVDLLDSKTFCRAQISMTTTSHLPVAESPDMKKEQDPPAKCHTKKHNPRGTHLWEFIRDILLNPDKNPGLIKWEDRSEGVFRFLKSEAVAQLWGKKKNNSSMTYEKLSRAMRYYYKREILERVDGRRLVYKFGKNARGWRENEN
# Outline: as §1
# [7] = target: SPI1 (Homo sapiens, UniProt P17947 1-270); details: protein: recombinant; tags: N-terminal GST; dsDNA, one strand shown
# Outline: as §1
# [8] = target: SPIB (Homo sapiens, UniProt Q01892 1-262); details: protein: recombinant; tags: N-terminal GST; dsDNA, one strand shown
# SPIB, sequence (Q01892 whole entry): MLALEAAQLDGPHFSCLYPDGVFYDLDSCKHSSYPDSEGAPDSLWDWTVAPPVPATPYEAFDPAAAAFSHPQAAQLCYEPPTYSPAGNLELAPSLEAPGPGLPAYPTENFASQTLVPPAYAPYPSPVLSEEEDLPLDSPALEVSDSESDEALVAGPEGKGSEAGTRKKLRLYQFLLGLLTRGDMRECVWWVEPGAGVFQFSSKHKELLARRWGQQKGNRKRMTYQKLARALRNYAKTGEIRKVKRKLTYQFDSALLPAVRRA
# Outline: as §1
# [9] = target: T6, ELK3 (Homo sapiens, UniProt P41970 1-407); details: protein: recombinant; tags: N-terminal GST; dsDNA, one strand shown
# T6 sequence: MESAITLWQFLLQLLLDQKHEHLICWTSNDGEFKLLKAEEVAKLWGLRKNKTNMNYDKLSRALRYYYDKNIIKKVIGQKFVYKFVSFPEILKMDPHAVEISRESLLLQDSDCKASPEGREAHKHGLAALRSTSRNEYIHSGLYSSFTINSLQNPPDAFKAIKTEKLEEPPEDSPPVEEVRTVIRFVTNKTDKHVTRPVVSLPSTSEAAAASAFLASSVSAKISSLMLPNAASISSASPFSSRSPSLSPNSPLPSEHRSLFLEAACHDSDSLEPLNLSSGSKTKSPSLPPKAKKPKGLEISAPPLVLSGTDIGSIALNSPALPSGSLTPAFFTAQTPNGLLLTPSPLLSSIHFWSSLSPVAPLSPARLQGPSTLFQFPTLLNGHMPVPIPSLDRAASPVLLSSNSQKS
# Outline: as §1
# [10] = target: T7, FEV (Homo sapiens, UniProt Q99581 1-238); details: protein: recombinant; tags: N-terminal GST; dsDNA, one strand shown
# T7 sequence: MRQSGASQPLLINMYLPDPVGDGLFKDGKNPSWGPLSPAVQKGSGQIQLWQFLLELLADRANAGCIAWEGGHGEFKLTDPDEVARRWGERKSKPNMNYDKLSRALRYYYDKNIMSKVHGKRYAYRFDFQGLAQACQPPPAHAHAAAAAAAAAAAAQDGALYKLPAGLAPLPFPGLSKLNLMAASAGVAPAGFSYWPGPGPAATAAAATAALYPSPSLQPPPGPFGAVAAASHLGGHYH
# Outline: as §1
# [11] = target: ETV5 (Homo sapiens, UniProt P41161 1-510); details: protein: recombinant; tags: N-terminal GST; dsDNA, one strand shown
# ETV5, sequence (P41161 whole entry): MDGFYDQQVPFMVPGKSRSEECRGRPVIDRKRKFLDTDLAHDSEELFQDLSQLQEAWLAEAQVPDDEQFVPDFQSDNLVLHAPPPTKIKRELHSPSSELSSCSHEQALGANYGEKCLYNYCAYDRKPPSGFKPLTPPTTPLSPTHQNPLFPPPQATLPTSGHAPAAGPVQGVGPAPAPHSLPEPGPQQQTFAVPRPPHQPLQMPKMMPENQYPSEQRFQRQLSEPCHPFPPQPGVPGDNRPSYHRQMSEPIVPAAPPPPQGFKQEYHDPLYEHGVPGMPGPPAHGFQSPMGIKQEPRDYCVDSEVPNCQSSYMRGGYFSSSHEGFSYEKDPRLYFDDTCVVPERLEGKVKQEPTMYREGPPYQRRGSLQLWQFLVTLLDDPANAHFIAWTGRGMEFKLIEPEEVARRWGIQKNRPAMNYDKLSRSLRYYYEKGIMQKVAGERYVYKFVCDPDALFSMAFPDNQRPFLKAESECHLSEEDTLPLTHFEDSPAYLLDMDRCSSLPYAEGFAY
# Outline: as §1
# [12] = target: HSF1 (Homo sapiens, UniProt Q00613 1-529); details: protein: recombinant; tags: N-terminal GST; chain copies: 3; dsDNA, one strand shown
# HSF1, sequence (Q00613 whole entry): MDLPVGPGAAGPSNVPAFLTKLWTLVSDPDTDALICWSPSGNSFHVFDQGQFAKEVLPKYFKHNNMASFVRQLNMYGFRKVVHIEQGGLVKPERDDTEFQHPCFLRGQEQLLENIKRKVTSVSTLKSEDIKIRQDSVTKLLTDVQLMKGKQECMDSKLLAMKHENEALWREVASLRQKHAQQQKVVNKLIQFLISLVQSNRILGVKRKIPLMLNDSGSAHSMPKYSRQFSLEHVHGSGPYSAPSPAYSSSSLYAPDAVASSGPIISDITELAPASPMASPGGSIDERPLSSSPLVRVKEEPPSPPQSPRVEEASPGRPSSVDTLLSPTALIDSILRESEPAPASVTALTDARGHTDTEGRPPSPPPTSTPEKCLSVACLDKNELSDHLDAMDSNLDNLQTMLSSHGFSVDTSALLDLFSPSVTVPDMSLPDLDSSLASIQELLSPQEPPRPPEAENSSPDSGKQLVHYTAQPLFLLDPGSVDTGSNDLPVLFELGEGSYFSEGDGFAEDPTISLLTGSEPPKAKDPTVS
# Outline: as §1
# [13] = target: T8, SPIC (Homo sapiens, UniProt Q8N5J4 1-248); details: protein: recombinant; tags: N-terminal GST; dsDNA, one strand shown
# T8 sequence: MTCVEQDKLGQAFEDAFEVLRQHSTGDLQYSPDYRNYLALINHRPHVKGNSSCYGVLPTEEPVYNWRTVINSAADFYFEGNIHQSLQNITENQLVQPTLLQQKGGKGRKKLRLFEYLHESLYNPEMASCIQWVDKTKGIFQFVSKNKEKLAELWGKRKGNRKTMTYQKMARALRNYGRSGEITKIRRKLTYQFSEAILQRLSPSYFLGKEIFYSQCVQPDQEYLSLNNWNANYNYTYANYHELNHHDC
# Outline: as §1
# [14] = target: ELF4 (Homo sapiens, UniProt Q99607 1-663); details: protein: recombinant; tags: N-terminal GST; dsDNA, one strand shown
# ELF4, sequence (Q99607 whole entry): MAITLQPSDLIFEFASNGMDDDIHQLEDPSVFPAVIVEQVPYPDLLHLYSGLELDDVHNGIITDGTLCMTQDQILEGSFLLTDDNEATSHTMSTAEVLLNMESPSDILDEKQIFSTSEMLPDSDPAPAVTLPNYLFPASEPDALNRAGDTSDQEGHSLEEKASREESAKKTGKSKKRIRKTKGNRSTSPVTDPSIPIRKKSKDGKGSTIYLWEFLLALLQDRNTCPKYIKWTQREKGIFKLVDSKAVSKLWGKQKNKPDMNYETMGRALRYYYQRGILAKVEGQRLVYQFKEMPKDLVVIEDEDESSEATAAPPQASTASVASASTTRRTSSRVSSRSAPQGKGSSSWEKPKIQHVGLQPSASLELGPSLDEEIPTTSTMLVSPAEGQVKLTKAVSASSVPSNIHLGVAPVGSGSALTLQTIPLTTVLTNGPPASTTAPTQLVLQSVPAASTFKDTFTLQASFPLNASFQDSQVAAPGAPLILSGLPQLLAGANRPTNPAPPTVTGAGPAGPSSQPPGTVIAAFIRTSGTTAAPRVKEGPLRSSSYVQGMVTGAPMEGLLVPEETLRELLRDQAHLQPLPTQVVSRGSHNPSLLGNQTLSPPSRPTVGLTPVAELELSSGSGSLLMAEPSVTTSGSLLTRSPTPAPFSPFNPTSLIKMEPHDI
# Outline: as §1
# [15] = target: T9, ELK4 (Homo sapiens, UniProt P28324-2 1-405); details: protein: recombinant; tags: N-terminal GST; dsDNA, one strand shown
# T9 sequence: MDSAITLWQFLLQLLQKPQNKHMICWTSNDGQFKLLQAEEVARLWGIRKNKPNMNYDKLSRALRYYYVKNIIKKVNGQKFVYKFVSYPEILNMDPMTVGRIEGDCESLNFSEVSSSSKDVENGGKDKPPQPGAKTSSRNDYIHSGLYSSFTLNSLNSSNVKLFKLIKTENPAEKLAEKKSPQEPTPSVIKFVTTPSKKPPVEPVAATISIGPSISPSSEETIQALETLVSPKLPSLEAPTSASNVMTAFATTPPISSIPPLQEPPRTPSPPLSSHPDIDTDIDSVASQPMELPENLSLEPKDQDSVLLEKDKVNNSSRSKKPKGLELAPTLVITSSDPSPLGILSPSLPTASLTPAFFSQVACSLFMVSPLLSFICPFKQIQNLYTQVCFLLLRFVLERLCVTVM
# Outline: as §1
# [16] = target: T10, ETV2 (Homo sapiens, UniProt O00321 1-342); details: protein: recombinant; tags: N-terminal GST; dsDNA, one strand shown
# T10 sequence: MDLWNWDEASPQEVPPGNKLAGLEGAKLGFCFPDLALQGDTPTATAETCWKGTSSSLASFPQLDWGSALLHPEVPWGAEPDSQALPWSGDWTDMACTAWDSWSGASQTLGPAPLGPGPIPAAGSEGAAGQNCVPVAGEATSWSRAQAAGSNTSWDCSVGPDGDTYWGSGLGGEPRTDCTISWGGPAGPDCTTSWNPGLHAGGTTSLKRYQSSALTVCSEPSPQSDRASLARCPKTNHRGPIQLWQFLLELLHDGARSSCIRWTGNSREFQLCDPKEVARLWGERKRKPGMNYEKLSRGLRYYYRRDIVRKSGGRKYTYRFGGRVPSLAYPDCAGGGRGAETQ
# Outline: as §1
# [17] = target: T11, ELF3 (Homo sapiens, UniProt P78545 1-371); details: protein: recombinant; tags: N-terminal GST; dsDNA, one strand shown
# T11 sequence: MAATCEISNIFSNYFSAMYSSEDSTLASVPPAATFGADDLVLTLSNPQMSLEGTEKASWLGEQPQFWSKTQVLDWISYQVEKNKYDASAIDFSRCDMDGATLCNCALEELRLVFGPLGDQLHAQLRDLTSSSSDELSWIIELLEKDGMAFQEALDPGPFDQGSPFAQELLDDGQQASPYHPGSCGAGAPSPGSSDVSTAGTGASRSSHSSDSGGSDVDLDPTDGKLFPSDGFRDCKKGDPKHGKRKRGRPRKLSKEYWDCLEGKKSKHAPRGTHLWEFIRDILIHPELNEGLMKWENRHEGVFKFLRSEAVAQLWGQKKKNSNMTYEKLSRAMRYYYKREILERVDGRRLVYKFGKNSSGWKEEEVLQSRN
# Outline: as §1
# [18] = target: ETV1 (Homo sapiens, UniProt P50549 1-477); details: protein: recombinant; tags: N-terminal GST; dsDNA, one strand shown
# ETV1, sequence (P50549 whole entry): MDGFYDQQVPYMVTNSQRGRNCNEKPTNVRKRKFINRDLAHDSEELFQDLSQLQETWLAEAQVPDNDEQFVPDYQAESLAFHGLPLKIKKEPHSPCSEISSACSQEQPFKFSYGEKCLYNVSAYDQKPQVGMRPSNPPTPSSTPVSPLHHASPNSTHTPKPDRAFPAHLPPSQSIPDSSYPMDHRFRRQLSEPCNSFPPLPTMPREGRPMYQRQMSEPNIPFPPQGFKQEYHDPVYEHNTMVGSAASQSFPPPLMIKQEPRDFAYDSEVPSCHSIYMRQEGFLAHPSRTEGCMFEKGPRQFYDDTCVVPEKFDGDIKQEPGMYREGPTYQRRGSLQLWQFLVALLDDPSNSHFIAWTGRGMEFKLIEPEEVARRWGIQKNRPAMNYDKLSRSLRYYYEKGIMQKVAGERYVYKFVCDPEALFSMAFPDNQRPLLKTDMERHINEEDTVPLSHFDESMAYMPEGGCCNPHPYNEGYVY
# Outline: as §1
sequence,measurement,setting,value
TGCCGA,binding signal,[1],"1.07 fold enrichment (6-mer frequency, TF over GST control)"
same,binding signal,[2],"1.25 fold enrichment (6-mer frequency, TF over GST control)"
same,binding signal,[3],"1.21 fold enrichment (6-mer frequency, TF over GST control)"
same,binding signal,[4],"1.1 fold enrichment (6-mer frequency, TF over GST control)"
same,binding signal,[5],"1.03 fold enrichment (6-mer frequency, TF over GST control)"
same,binding signal,[6],"1.24 fold enrichment (6-mer frequency, TF over GST control)"
same,binding signal,[7],"1.2 fold enrichment (6-mer frequency, TF over GST control)"
same,binding signal,[8],"1.18 fold enrichment (6-mer frequency, TF over GST control)"
same,binding signal,[9],"1.1 fold enrichment (6-mer frequency, TF over GST control)"
same,binding signal,[10],"1.11 fold enrichment (6-mer frequency, TF over GST control)"
same,binding signal,[11],"1.19 fold enrichment (6-mer frequency, TF over GST control)"
same,binding signal,[12],"1.07 fold enrichment (6-mer frequency, TF over GST control)"
same,binding signal,[13],"1.37 fold enrichment (6-mer frequency, TF over GST control)"
same,binding signal,[14],"1.19 fold enrichment (6-mer frequency, TF over GST control)"
same,binding signal,[15],"1.14 fold enrichment (6-mer frequency, TF over GST control)"
same,binding signal,[16],"1.08 fold enrichment (6-mer frequency, TF over GST control)"
same,binding signal,[17],"1.16 fold enrichment (6-mer frequency, TF over GST control)"
same,binding signal,[18],"1.14 fold enrichment (6-mer frequency, TF over GST control)"
